Screen size: about 1,300 compounds; about 120 (9.2%) were called active. About 35% were inconclusive and are not listed. Calls follow the shape of the dose curve; as a rule, active = well fitted activation curve with a large enough effect; inconclusive = small, poorly fitted or top-dose-only effect; inactive = flat fitted curve, though single readings scatter. Not all results are given here.
Potency is read from the fitted curve at half-maximal effect.

In this test the target is Luciferin 4-monooxygenase (Photinus pyralis) (UniProt P08659). Kind of test: Firefly luciferase (FLuc-C-HiBiT) SDR gain of signal screen - plus ATP.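 Also: signal reports ligand binding via conformational change of the enzyme rather than luciferase catalysis; nearly all actives have a fitted effect of over 55% in size.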 As to activation (gain of signal): % of control where 0% means no effect. The following applies: purified FLuc-C-HiBiT + ATP, HiBiT complementation luminescence; series mostly up to 32.7 µM; activation (gain of signal): at the top concentration. From the text: PI: James Inglese Ph.D. National Center for Advancing Translational Sciences (NCATS), National Institute of Health (NIH), Maryland Discovery and optimization of novel protein-binding ligands underlies many of the methods and applications of biology, drug discovery, clinical diagnostics, and environmental toxicology. Assays for detecting the interaction of, for example, a molecule with a macromolecular target also referred to here as the target of interest (TOI) is dependent on a compatible output technology. Depending on the nature and knowledge surrounding the TOI, whether a receptor, enzyme, regulatory subunit or scaffold, or a sequence-defined nucleic acid folded into a complex tertiary structure, assay strategies can vary widely. Here we exploit ligand-biased changes in the structural dynamics of the target protein to control reporter alpha complementation allowing a non-competitive, non-functional, non-separation measure of ligand-target interaction. […] Using a chemical library of >1,200 compounds enriched for scaffolds known to be associated with the inhibition of firefly luciferase (FLuc) activity (PubChem AIDs 2309) we first illustrate and compare the Structural Dynamics Response (SDR) assay vs. the standard functional FLuc enzyme assay (2). Secondly, we show the specificity and sensitivity of the SDR for the Abelson tyrosine kinase (ABL1) compared to the serine/threonine protein kinase A, using an enriched chemical library of 128 compounds selected, in part, for activity annotated with ABL1 kinase activity using the Pharos database (3). References: (1) A. S. Dixon et al., NanoLuc Complementation Reporter Optimized for Accurate Measurement of Protein Interactions in Cells. ACS Chem Biol 11, 400-408 (2016). […] Chemistry & Biology, 19, 1060 - 1072 (2012). (3) K. J. Kelleher et al., Pharos 2023: an integrated resource for the understudied human proteome. Nucleic Acids Res 51, D1405-D1416 (2023).
Chain of Luciferin 4-monooxygenase (Photinus pyralis) (P08659 whole entry, looked up): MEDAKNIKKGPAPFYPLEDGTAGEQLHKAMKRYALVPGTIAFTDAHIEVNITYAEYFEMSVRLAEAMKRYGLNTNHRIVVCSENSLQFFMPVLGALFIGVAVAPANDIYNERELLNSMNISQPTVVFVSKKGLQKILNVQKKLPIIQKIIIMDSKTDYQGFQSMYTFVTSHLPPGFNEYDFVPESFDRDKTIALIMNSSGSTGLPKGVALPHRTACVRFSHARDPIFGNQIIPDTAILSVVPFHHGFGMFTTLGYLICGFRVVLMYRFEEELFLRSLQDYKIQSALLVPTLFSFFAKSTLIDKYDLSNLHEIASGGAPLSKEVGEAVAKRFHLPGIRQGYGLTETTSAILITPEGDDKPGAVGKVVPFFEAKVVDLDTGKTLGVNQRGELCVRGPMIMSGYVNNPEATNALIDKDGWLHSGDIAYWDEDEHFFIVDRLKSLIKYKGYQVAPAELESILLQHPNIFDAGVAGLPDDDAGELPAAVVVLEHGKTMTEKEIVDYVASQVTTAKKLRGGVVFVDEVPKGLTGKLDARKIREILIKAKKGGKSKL
1. Reagent. Dispense 4 uL FLuc-C-HiBiT enzyme-buffer solution per well at a final enzyme concentration of 10 nM with or without 10 uM ATP into columns 2-48 of white, solid bottom medium bind 1536-well plates (Greiner Bio-One) by BioRaptr 2. Dispense respective buffer without enzyme at 4 uL/well in column 1 of assay plates. 2. Compounds. Library compounds and PTC124 control added at 23 nL per well, transfer by Pin Tool. 3. Incubation. Incubate enzyme and compounds at room temperature for >30 min, protect from light. 4. Reagent. (SDR assay) Add 3 uL/well of Nano-Glo HiBiT reagent (Promega) to assay plates for SDR assay with ATP. 5. Incubation. Incubate enzyme and substrate or detection reagent at room temperature for 5-10 min, protect from light. 6. Detector. HiBiT SDR assay measured using CCD-based camera (ViewLux) with settings as follows: Exposure, 1 sec; Gain, High; Speed, Slow; Binning, 2X. REFERENCES: Inglese J, Shamu CE and Guy RK, Reporting data from high throughput screening of small molecule libraries, Nature Chemical Biology, 2007, 3(8): 438-441. doi.org/10.1038/nchembio0807-438.
On the technique in general: With HiBiT, luminescence reflects the tagged protein that the partner subunit can reach.
As for `OCCN1CCN(c2nc(N3CCCCC3)c3cnn(-c4ccc(Cl)cc4)c3n2)CC1`, the “activation (gain of signal)” value is 8.75% (inactive). Same read-out and setting: to `COc1ccccc1OC1(C(=O)O)CCN(c2ncnc3nc[nH]c23)CC1` belongs 10.2% (inactive).

For the compound `CCOC(=O)C1CCN(C(=O)c2cccc3c2CCN3C(=O)Nc2ccccc2)CC1`, the Potency is 3.13 µM (active).

With `Fc1ccc(Nc2nc(-c3ccccc3F)no2)cc1`, the “activation (gain of signal)” value is 17.1% (inactive). As for `COc1cccc(-c2nc3ccc(-c4ccc5c(c4)OCO5)cc3o2)c1OC`, the “activation (gain of signal)” value is 18.1% (inactive). For `CC(C)C(=O)Nc1cc(-c2nc3ccccc3s2)ccc1Cl`, the “activation (gain of signal)” value was 8.2% (inactive). With `O=C(COc1ccc(Cl)cc1)Nc1ccc(-c2nc3cc(Cl)ccc3o2)c(O)c1`, the “activation (gain of signal)” value is 9.32% (inactive). On the same count and under the same terms, then `Oc1cccc(-c2cc3c(cn2)CN(Cc2cccnc2)CCN3)c1`, with 12.9% [at 49.3 µM] (inactive); and `Cc1ccc(C(=O)Nc2ccc(-c3nc4ccccc4s3)c(O)c2)cc1`, with 7.6% (inactive). As for `Cc1nn(-c2ccc(C(C)C)cc2)c(C)c1[C@@H]1C=C[C@@H](NC(=O)Nc2ccccc2)C1`, the “activation (gain of signal)” value is 15.3% [at 49.3 µM] (inactive). Still for that read-out and setting: then `Cc1cc(C)n(CCC(=O)N2CCC(Cc3noc(C4CC4)n3)C2)n1` (centres undefined), with 6.83% (inactive). Same read-out and setting: then `CC(=O)c1ccc(NC(=O)CSc2nnc(NC(=O)Nc3ccccc3)s2)cc1`, with 12% (inactive). The same measure, in the same setting: then `O=C(/C=C/c1ccccc1)Nc1cc(-c2nc3cc(Cl)ccc3o2)ccc1Cl`, with 9.6% (inactive).

Consider `Cc1nn(-c2ccc(C(C)C)cc2)c(C)c1[C@@H]1C=C[C@@H](NC(=O)CC2(CC(=O)O)CCCC2)C1`, for which the “activation (gain of signal)” value was 12.4% (inactive). On the same count and under the same terms, to `Cc1nn(-c2ccc(C(C)(C)C)cc2)c(C)c1[C@@H]1C=C[C@@H](NC(=O)c2ccco2)C1` belongs 9.65% [at 49.3 µM] (inactive); to `CN1c2cc(C(=O)Nc3ccccc3)ccc2C(=O)N2CCCCCC21` (centres undefined), 15.6% (inactive). On the same count and under the same terms, to `OCc1cccc(-c2cc3c(cn2)CN(Cc2ccccc2)CCN3)c1` belongs 11.4% [at 49.3 µM] (inactive).

In the case of `COc1ccc(C(=O)Nc2onc3c2CCCC3)cc1`, the Potency is 3.94 µM (active). Take `CC(=O)Oc1ccccc1C(=O)Nc1ccc(-c2nc3ccc(C)cc3s2)cc1`: the “activation (gain of signal)” value was 12.8% (inactive).

As for `OC1(CN2CCCCC2)CCN(c2nc3ccccc3s2)C1` (centres undefined), the “activation (gain of signal)” value was 13.2% (inactive). For `C[S+](=O)([O-])CCn1ncc2cc(OCc3cccc(-c4ccccc4)c3)ccc21`, the “activation (gain of signal)” value was 11.7% [at 49.3 µM] (inactive). On the same count and under the same terms, to `CC(=O)c1nn(-c2ccc(OC(F)(F)F)cc2)nc1Nc1ccccc1` belongs 16.2% (inactive); to `Cc1cccc(C(=O)Nc2ccc(-c3nc4ccccc4s3)c(C)c2)c1`, 15.5% (inactive); to `COc1ccc(CC(=O)Nc2ccc(-c3nc4ccccc4s3)c(C)c2)cc1`, 8.15% (inactive).

For `Cc1cccc(-c2cccc(NC(=O)C3CCCN(C(=O)CC(F)(F)F)C3)c2)c1` (centres undefined), the “activation (gain of signal)” value is 14.3% (inactive). Still for that read-out and setting: then `COc1cc(F)ccc1-c1ccc(COc2ccc3c(cnn3CCC(=O)O)c2)cc1`, with 10.6% [at 49.3 µM] (inactive). Same read-out and setting: to `O=C(CSc1ccc(F)cc1)Nc1ccccc1-c1nc2ccccc2s1` belongs 8.51% (inactive); to `CN1CCN(C[C@@H]2CN(C(=O)CCCc3ccccc3)C[C@@H]2CO)CC1`, 7.28% (inactive); to `Oc1ccc(-c2nc(C3CC3)nc3c2CCN(Cc2cccc(F)c2)CC3)cc1`, 5.44% (inactive). Still for that read-out and setting: then `CNc1nc(C(=O)NCc2ccc3[nH]c(-c4ccc(F)cc4)c(C)c3c2)cs1`, with 8.35% (inactive). Turning to `COc1ccc(-c2cc(N3CCCC(NC(=O)c4ccsc4)C3)n[nH]2)cc1` (centres undefined), the “activation (gain of signal)” value is 13.6% (inactive). In the case of `Cc1ccc(Cl)cc1-n1ncc2c(N3CCC(C(N)=O)CC3)ncnc21`, the “activation (gain of signal)” value is 7.56% (inactive). Same read-out and setting: to `COc1ccc(-c2nc3ccccc3s2)cc1NC(=O)COc1ccccc1C` belongs 6.09% (inactive); to `CCc1cccc(NC(=O)c2cc(-c3ccccc3)n[nH]2)c1`, 15.8% (inactive); to `Cc1nn(-c2ccc(C(C)C)cc2)c(C)c1[C@@H]1C=C[C@@H](NC(=S)NCC(C)C)C1`, 11.9% [at 49.3 µM] (inactive). On to `Cc1ccc(Nc2c(-c3ccc(N(C)C)cc3)nc3nc[nH]n23)cc1`, for which the “activation (gain of signal)” value is 13.4% (inactive). On the same count and under the same terms, to `O=C(NC1CCN(c2cc(-c3ccc(F)cc3)[nH]n2)C1)c1cc2ccccc2[nH]1` (centres undefined) belongs 10.8% (inactive).

Turning to `Cc1ccc2cc(CN3CCN(CC(N)=O)CC3)c(-c3cccs3)nc2c1`, the “activation (gain of signal)” value was 11.7% (inactive). On the same count and under the same terms, then `Cc1ccc(-c2nc(C(=O)N(C)Cc3ccccc3)no2)cc1`, with 14.4% (inactive); and `O=C(Nc1ccccc1)c1nc2c(o1)CCN(Cc1cccc(Cl)c1)CC2`, with 15% [at 49.3 µM] (inactive); and `CC(=O)Nc1ccc(NC(=O)CCCc2nc(-c3ccc(C(C)(C)C)cc3)no2)cc1`, with 17.7% (inactive). For `Cc1ccc(-c2nnc(SCc3ccccc3C)o2)cc1`, the “activation (gain of signal)” value is 12% (inactive).

Regarding `OCC1CCCN(c2ncnc3c2cnn3-c2ccccc2)C1` (centres undefined), the Potency is 0.785 µM (active). As for `CCNC(=O)C1C(c2cccc(NC(=O)c3ccc(OC)cc3)c2)OC(=O)N1Cc1ccc(C)cc1` (centres undefined), the Potency was 3.94 µM (active).
